Source: PubChem BioAssay AID624483 (NMMLSC, 2012)
In all, about 360,000 compounds went through this assay and about 11,000 (3.1%) were called active. Another 2% or so got no clear call; they are omitted. Only a selection was taken, and actives are over-represented in it overall. Values without a mark were called inactive. No stated cut-off is given here; in the data, active means fluorescence intensity above about 16000; inconclusive means no clear call, values can overlap the other calls; inactive means below that.

Assay: compound fluorescence in toxin protease inhibitor counterscreen, primary screen, artefact control for toxin protease inhibitor project, biochemical, multiplex microsphere, HTS (AID 624483)
Settings: compound autofluorescence counterscreen, microsphere flow cytometry; active compounds read high
In the case of `N#Cc1ccccc1-n1c(N)c(C(=O)N2CCCC2)sc1=S`, the fluorescence intensity is reported as 9660.
In the case of `CC(=O)Nc1cc(-c2ccc(N3CCN(C)CC3)cc2)cn2c(-c3ccc(F)cc3)cnc12`, the fluorescence intensity is reported as 3850.
`CCc1nc2ccc(C(=O)Nc3cc(-c4ccccc4)ccc3OC)cn2c1N(CC)CC(=O)N(C)C` gave a fluorescence intensity of 3600.
In the case of `CCN(c1ccccc1)S(=O)(=O)c1ccc(C(=O)Nc2ccccc2OC)cc1`, the fluorescence intensity is reported as 3100.
Compound `CCN(CC(=O)Nc1c(F)cccc1F)C(=O)c1cnc(C)cn1` has a fluorescence intensity of 4920.
With `CN(CCO)C(=O)c1nc[nH]c1C(=O)N(C)Cc1ccccc1` the fluorescence intensity was 6070.
Compound `CCc1nc2c(OCCOc3ccccc3)cccn2c1N(C)C(=O)c1ccccc1F` has a fluorescence intensity of 3430.
In the case of `S=c1[nH]nc(CSCc2ccc(Cl)cc2Cl)n1-c1ccccc1`, the fluorescence intensity is reported as 22300 (active).
In the case of `Cc1occc1C(=O)Nc1cccc(Cn2cccn2)c1`, the fluorescence intensity is reported as 16800 (active).
Compound `COc1ccc(CCNc2nc(C)cc(C)n2)cc1OC` has a fluorescence intensity of 3430.
`Cc1ccc([C@@H]2CC(=O)[C@@H]3CN(S(=O)(=O)c4ccc(C)cc4)[C@H](c4ccccc4F)C[C@@H]3N2S(=O)(=O)c2ccc(Cl)cc2)cc1` showed a fluorescence intensity of 5790.
In the case of `CCn1c(SCC(=O)NCC2CCCO2)nc2ccccc21` (stereo not drawn), the fluorescence intensity is reported as 4090.
`CC1(Oc2ccccc2-c2ccno2)CCN(Cc2ccc(-c3ccccc3)o2)C1` (stereo not drawn) showed a fluorescence intensity of 3970.
For `CCOC(=O)N1CCC(O)(c2cc(C)c(C)cc2C)CC1`, the fluorescence intensity was 23000 (active).
In the case of `CC1(C)Cc2ccccc2-c2nc(CN3CCOCC3)[nH]c(=O)c21`, the fluorescence intensity is reported as 22300 (active).
`O=C(CN1CCOCC1)Nc1ccccc1` showed a fluorescence intensity of 4280.
With `CCC(=O)OCc1c(C(F)(F)F)nn(C)c1Oc1cccc(C(F)(F)F)c1` the fluorescence intensity was 18100 (active).
In the case of `Cc1ccn2c(=O)nc(SCC(=O)NCc3ccc4c(c3)OCO4)nc2c1`, the fluorescence intensity is reported as 5730.
For `CCCCc1nnc(NC(=O)CSc2nc(C)cc(=O)[nH]2)s1`, the fluorescence intensity was 22200 (active).
`Cc1nc(C(F)(F)F)ccc1C(=O)N1CCC1(C)C(=O)NS(=O)(=O)c1ccccc1Cl` (stereo not drawn) gave a fluorescence intensity of 2880.
For `Cc1noc(C)c1CSc1nnc2ccc3ccccc3n12`, the fluorescence intensity was 23000 (active).
For `CCN(C(=O)COc1cccnc1[N+](=O)[O-])C1CCS(=O)(=O)C1` (stereo not drawn), the fluorescence intensity was 2480.
`O=C(O)c1ccccc1Cc1ccc(F)c2ccccc12` showed a fluorescence intensity of 3460.
With `CC1=C(C(=O)N(C)C)CC(CC(=O)NCCN2CCOCC2)C(=O)N1Cc1ccccc1` (stereo not drawn) the fluorescence intensity was 3750.
In the case of `CC(=NCc1ccc2c(c1)OCO2)c1c(O)[nH]c(=O)[nH]c1=O`, the fluorescence intensity is reported as 4690.
For `CC(OC(=O)CN1C(=O)c2ccccc2C1=O)C(=O)c1ccccc1` (stereo not drawn), the fluorescence intensity was 8630.
With `O=C(Cc1ccc(Cl)cc1)NCc1nc(-c2ccccc2)no1` the fluorescence intensity was 3500.
For `CC(=O)Nc1ccc(NC(=O)CSCc2cnn(-c3ccccc3)c2-n2cccc2)cc1`, the fluorescence intensity was 21800 (active).
Work on `O=S(=O)(NCc1cccnc1)c1ccc(Cl)nc1` yielded a fluorescence intensity of 2520.
With `CN(C)C1CN(Cc2cn(Cc3ccccc3)nn2)S(=O)(=O)C1` (stereo not drawn) the fluorescence intensity was 4320.
Compound `COc1ccc(CC(=O)Nc2c(C(N)=O)oc3ccccc23)cc1` has a fluorescence intensity of 6330.
`Cc1ccc(S(=O)(=O)N(C)c2ccc(C(=O)NCC3(N(C)C)CCCCC3)cc2)cc1` showed a fluorescence intensity of 5740.
With `CCOC(=O)C1(CCOc2ccccc2)CCN(Cc2cc(OC)cc(OC)c2)CC1` the fluorescence intensity was 3960.
`O=C(Nc1nnc(Cc2ccccc2)s1)c1cnccn1` gave a fluorescence intensity of 3990.
Compound `COc1cc(C=C(OC(C)=O)c2ccc3c(c2)OCO3)cc(OC)c1OC` has a fluorescence intensity of 6370.
In the case of `Cn1c(-c2ccc(F)cc2)cnc1SCC(=O)NCc1ccco1`, the fluorescence intensity is reported as 9840.
Work on `COC(=O)c1ccc(CSc2nncn2C)cc1` yielded a fluorescence intensity of 11000.
`C=CCc1ccc(OCCOc2cccc(/C=N/n3cnnc3)c2)c(OC)c1` gave a fluorescence intensity of 2600.
With `COc1cccc(OCC(=O)NNC(=O)c2cnccn2)c1` the fluorescence intensity was 2360.
Compound `C[C@H]1CN([C@@H](C)CO)C(=O)Cc2cc(NS(C)(=O)=O)ccc2O[C@@H]1CN(C)CC1CC1` has a fluorescence intensity of 3570.
For `CN(Cc1ccc2nsnc2c1)Cc1nc(Cc2cccc(F)c2)no1`, the fluorescence intensity was 4550.
`Fc1ccc(/C=N/n2c(COc3ccccc3)n[nH]c2=S)cc1` showed a fluorescence intensity of 3650.
With `CCn1c(SCC(=O)Nc2ccc(Br)cc2)nc2sc3c(c2c1=O)CCN(C)C3` the fluorescence intensity was 5890.
With `CCN(CC)CCCNC(=O)c1cc(-c2cccc(Cl)c2)on1` the fluorescence intensity was 22000 (active).
In the case of `CC1(C(=O)NS(=O)(=O)c2cccs2)CCN1C(=O)Cc1ccc(-c2ccccc2)cc1` (stereo not drawn), the fluorescence intensity is reported as 3400.
Work on `O=c1cc(CN2CCCCCCC2)c2c(ccc3ccccc32)o1` yielded a fluorescence intensity of 5650.
Compound `C=CCSc1nnc(Cn2c(=O)sc3ccccc32)n1C` has a fluorescence intensity of 5480.
With `O=C(COc1ccc(S(=O)(=O)Nc2cccc(C(F)(F)F)c2)cc1)N1CCOCC1` the fluorescence intensity was 4570.
With `COC(=O)c1cc(OC)c(OC)cc1NC(=O)CSc1ccc(C)cc1` the fluorescence intensity was 25800 (active).
For `COc1ccc(Cl)cc1S(=O)(=O)Nc1cccc(C(=O)O)c1`, the fluorescence intensity was 22100 (active).
For `N=c1c2c3c(sc2ncn1N)CCCCC3`, the fluorescence intensity was 19400 (active).
For `C[C@H]1Cn2cnc(C(=O)N[C@@H](Cc3c[nH]c4ccccc34)C(=O)OC(C)(C)C)c2C(=O)N1`, the fluorescence intensity was 3860.
With `Cc1ccc([C@H]2N[C@]3(CCCN(CC4CCCCC4)C3=O)[C@H]3C(=O)N(Cc4ccccc4)C(=O)[C@@H]23)cc1` the fluorescence intensity was 3930.
`Clc1ccc(-c2nnc(SCc3nc4ccccc4s3)o2)cc1` showed a fluorescence intensity of 2530.
Work on `CCCCC[C@H](C)N1C[C@@H](COCc2ccccc2)Oc2cc(N3CC[C@@H](N(C)C)C3)ccc2S1(=O)=O` yielded a fluorescence intensity of 5700.
For `CCn1c(CNC(=O)c2cc(OC)c(OC)c(OC)c2)cc2cc(C)ccc21`, the fluorescence intensity was 3780.
Work on `COc1ccc(/C=C2/CCCc3ccccc3C2=O)cc1` yielded a fluorescence intensity of 3030.
In the case of `O=C(CN1CCOCC1)Nc1c(-c2ccccc2)c2cc(Br)ccc2[nH]c1=O`, the fluorescence intensity is reported as 21300 (active).
`O=C(NCc1ccc(F)cc1)c1cc(C2CCCCN2C(=O)C2CCCCC2)on1` (stereo not drawn) showed a fluorescence intensity of 3660.
With `CCc1oc(-c2ccc(OC)cc2)c(C(=O)OCCCCCO)c1C(C)OCCO` (stereo not drawn) the fluorescence intensity was 5030.
Compound `CC(NC(=O)Nc1ccc2c(c1)OCO2)c1ccncc1` (stereo not drawn) has a fluorescence intensity of 2060.
`O=C1OC(OC(=O)c2ccccc2Br)C(N2CCOCC2)=C1Cl` (stereo not drawn) gave a fluorescence intensity of 6700.
For `CCc1cc(=O)oc2cc(C)cc(OC(C)C(=O)O)c12` (stereo not drawn), the fluorescence intensity was 22000 (active).
